What all share (experiment): DAPPL (digital affinity profiling via proximity ligation, sequencing); 10 mM Tris-HCl pH 7.5, 50 mM NaCl, 1 mM DTT, 4% glycerol, room temperature, 30 min; GST-TFs on glutathione beads, 16-mer random dsDNA library, 0.1% formaldehyde crosslink after washing; high values mean tight binding
Holding throughout (settings): protein: recombinant; tags: N-terminal GST; dsDNA, one strand shown

The target of test [1] is T1, FLI1 (Homo sapiens, UniProt Q01543 1-452).
T1 sequence: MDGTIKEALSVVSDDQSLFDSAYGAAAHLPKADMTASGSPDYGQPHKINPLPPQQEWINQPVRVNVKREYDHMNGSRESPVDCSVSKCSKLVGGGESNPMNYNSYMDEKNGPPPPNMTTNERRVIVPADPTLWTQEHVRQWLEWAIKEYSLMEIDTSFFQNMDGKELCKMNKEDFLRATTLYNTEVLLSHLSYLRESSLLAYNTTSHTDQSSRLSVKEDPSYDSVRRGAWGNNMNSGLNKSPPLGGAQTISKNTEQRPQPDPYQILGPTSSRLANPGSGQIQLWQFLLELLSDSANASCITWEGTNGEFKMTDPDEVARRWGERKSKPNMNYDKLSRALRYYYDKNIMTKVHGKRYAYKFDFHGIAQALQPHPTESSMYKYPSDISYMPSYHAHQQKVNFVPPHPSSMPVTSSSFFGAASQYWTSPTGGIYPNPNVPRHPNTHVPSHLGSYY
Summed up:
(§1)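 A tag-only sample was pooled with DNA-barcoded human transcription factors that had been expressed in yeast as GST fusions and captured on glutathione beads. The pools were incubated for 30 min at room temperature with 200 nmole of a random double-stranded 16-mer DNA library in Tris/NaCl/DTT/glycerol buffer, then washed, crosslinked with 0.1% formaldehyde, proximity-ligated (BsaI/T4 ligase, 1 h, 37 °C), PCR-amplified and sequenced on an Illumina NextSeq500. Binding signal is each hexamer's read frequency for a factor divided by its frequency for the tag-only sample.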

Test [2] has as its target T2, ELK1 (Homo sapiens, UniProt P19419 1-428).
T2 sequence: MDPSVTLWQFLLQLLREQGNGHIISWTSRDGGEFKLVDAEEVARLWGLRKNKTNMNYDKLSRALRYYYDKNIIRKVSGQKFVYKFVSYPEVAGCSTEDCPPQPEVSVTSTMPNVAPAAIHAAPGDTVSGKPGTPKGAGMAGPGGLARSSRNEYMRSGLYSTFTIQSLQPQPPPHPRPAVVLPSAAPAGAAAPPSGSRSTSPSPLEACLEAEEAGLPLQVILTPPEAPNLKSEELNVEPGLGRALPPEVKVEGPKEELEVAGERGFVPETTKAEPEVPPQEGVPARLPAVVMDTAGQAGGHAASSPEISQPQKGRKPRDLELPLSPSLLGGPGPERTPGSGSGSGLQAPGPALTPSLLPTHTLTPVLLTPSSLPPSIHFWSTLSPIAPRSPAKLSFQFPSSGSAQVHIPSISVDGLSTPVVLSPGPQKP
Summed up:
as §1

The target of test [3] is T3, GABPA (Homo sapiens, UniProt Q06546 1-454).
T3 sequence: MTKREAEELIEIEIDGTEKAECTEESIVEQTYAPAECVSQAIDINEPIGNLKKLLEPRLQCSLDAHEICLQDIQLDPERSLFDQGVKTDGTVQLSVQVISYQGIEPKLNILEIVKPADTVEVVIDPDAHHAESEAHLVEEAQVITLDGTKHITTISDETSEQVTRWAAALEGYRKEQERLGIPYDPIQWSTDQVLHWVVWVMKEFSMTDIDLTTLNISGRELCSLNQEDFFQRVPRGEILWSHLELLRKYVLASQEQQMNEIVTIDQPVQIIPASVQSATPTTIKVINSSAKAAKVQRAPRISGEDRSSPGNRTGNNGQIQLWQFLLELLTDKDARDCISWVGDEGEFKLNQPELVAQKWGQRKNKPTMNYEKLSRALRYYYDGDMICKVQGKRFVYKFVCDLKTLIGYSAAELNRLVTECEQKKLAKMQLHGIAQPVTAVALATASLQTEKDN
Put shortly:
as §1

Test [4] addresses T4, ERG (Homo sapiens, UniProt P11308 1-479).
T4 sequence: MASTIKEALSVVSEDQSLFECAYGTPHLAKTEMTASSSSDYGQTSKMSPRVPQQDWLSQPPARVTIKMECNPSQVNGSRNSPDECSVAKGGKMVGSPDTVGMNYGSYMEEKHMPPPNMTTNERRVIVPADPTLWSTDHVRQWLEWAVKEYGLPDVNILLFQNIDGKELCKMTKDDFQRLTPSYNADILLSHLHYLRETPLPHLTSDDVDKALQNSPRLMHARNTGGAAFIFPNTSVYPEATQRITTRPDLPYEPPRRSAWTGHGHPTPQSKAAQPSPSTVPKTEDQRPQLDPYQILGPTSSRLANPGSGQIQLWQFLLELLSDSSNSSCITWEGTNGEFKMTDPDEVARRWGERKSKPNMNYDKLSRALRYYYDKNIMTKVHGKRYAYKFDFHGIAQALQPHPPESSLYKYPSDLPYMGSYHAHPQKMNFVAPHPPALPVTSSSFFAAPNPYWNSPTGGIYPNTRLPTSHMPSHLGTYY
Summed up:
as §1

Test [5] addresses ELF1 (Homo sapiens, UniProt P32519 1-619). Summed up: as §1
Test [6] has as its target T5, EHF (Homo sapiens, UniProt Q9NZC4 1-300).
T5 sequence: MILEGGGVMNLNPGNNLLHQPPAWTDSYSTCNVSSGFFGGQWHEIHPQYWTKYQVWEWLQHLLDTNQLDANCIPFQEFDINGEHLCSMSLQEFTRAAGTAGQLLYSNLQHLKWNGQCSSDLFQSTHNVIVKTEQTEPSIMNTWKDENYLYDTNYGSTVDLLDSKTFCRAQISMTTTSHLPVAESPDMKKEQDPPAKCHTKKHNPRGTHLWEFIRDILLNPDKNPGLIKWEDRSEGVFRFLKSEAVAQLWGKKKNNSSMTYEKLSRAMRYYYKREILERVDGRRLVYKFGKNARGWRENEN
Summed up: as §1

Test [7] has as its target SPI1 (Homo sapiens, UniProt P17947 1-270). Summed up: as §1
Test [8] concerns the target SPIB (Homo sapiens, UniProt Q01892 1-262). Summed up:
as §1

Test [9] has as its target T6, ELK3 (Homo sapiens, UniProt P41970 1-407).
T6 sequence: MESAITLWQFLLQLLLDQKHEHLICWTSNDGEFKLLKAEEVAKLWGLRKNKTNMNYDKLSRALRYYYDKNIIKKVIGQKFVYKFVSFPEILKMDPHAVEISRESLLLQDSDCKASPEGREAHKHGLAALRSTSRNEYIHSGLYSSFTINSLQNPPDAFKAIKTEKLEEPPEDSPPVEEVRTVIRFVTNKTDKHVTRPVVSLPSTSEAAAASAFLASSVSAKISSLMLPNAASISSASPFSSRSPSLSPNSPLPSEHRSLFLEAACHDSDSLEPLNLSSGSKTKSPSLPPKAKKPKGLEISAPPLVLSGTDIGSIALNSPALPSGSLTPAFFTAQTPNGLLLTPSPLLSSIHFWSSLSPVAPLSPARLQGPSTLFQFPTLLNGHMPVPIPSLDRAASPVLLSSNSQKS
Summed up: as §1

Sequence of ELF1 (P32519 whole entry): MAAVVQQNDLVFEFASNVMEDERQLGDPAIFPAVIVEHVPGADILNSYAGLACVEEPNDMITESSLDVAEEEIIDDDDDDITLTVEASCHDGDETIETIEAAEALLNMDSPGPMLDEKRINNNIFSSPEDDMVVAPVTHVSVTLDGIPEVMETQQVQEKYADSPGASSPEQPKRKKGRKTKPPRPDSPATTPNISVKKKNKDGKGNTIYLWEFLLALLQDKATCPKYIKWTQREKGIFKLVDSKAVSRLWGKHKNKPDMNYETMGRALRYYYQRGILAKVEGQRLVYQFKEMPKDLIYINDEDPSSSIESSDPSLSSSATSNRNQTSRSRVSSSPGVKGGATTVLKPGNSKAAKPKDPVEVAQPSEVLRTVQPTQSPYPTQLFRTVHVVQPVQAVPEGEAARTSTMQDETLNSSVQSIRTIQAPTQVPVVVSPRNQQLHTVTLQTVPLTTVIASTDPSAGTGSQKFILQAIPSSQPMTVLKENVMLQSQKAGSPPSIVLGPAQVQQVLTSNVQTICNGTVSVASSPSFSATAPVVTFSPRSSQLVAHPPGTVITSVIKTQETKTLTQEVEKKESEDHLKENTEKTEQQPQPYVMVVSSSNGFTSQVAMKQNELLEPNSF
Sequence of SPIB (Q01892 whole entry): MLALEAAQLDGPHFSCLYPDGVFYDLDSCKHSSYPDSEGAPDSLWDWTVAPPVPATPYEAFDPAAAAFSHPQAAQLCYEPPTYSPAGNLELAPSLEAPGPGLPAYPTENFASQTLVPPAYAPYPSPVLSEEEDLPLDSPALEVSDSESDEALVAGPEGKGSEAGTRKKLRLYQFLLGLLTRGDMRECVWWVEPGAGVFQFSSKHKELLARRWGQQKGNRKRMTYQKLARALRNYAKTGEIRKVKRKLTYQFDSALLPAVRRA

For the sequence GCCTAC, the binding signal is 1.18 fold enrichment (6-mer frequency, TF over GST control) in test [1]; 1.17 fold enrichment (6-mer frequency, TF over GST control) in test [2]; 1.28 fold enrichment (6-mer frequency, TF over GST control) in [3]; 1.25 fold enrichment (6-mer frequency, TF over GST control) in test [4]; 1.21 fold enrichment (6-mer frequency, TF over GST control) in test [5]; 1.25 fold enrichment (6-mer frequency, TF over GST control) in test [6]. Besides, the binding signal in test [7] is 1.18 fold enrichment (6-mer frequency, TF over GST control); in [8], 1.21 fold enrichment (6-mer frequency, TF over GST control); in [9], 1.1 fold enrichment (6-mer frequency, TF over GST control).
As to TATGAC, the binding signal in [1] is 1.31 fold enrichment (6-mer frequency, TF over GST control); in test [2] it was 1.34 fold enrichment (6-mer frequency, TF over GST control); in test [3], 1.37 fold enrichment (6-mer frequency, TF over GST control); in test [4], 1.31 fold enrichment (6-mer frequency, TF over GST control); in [5], 1.34 fold enrichment (6-mer frequency, TF over GST control); in test [6], 1.23 fold enrichment (6-mer frequency, TF over GST control). Further, the binding signal in test [7] was 1.27 fold enrichment (6-mer frequency, TF over GST control); in test [8], 1.4 fold enrichment (6-mer frequency, TF over GST control); in test [9], 1.32 fold enrichment (6-mer frequency, TF over GST control).
With TGCTTC, the binding signal is 2.13 fold enrichment (6-mer frequency, TF over GST control) in [1]; 2.3 fold enrichment (6-mer frequency, TF over GST control) in test [2]; 2.09 fold enrichment (6-mer frequency, TF over GST control) in [3]; 2.37 fold enrichment (6-mer frequency, TF over GST control) in test [4]; 2 fold enrichment (6-mer frequency, TF over GST control) in test [5]; 2.16 fold enrichment (6-mer frequency, TF over GST control) in test [6]. Moreover, the binding signal in test [7] is 2.24 fold enrichment (6-mer frequency, TF over GST control); in test [8] it was 2.31 fold enrichment (6-mer frequency, TF over GST control); in [9] it was 2.47 fold enrichment (6-mer frequency, TF over GST control).
In the case of TAATAT, the binding signal is 1.36 fold enrichment (6-mer frequency, TF over GST control) in test [1]; 1.25 fold enrichment (6-mer frequency, TF over GST control) in [2]; 1.3 fold enrichment (6-mer frequency, TF over GST control) in test [3]; 1.25 fold enrichment (6-mer frequency, TF over GST control) in [4]; 1.27 fold enrichment (6-mer frequency, TF over GST control) in test [5]; 1.3 fold enrichment (6-mer frequency, TF over GST control) in test [6]. Also, the binding signal is 1.23 fold enrichment (6-mer frequency, TF over GST control) in [7]; 1.21 fold enrichment (6-mer frequency, TF over GST control) in test [8]; 1.33 fold enrichment (6-mer frequency, TF over GST control) in test [9].
Consider TCTTGC, for which the binding signal in [1] is 1.29 fold enrichment (6-mer frequency, TF over GST control); in test [2], 1.33 fold enrichment (6-mer frequency, TF over GST control); in test [3], 1.28 fold enrichment (6-mer frequency, TF over GST control); in [4] it was 1.24 fold enrichment (6-mer frequency, TF over GST control); in [5], 1.41 fold enrichment (6-mer frequency, TF over GST control); in [6], 1.31 fold enrichment (6-mer frequency, TF over GST control). Besides, the binding signal is 1.28 fold enrichment (6-mer frequency, TF over GST control) in [7]; 1.33 fold enrichment (6-mer frequency, TF over GST control) in [8]; 1.55 fold enrichment (6-mer frequency, TF over GST control) in test [9].
As to CGATTG, the binding signal in test [1] was 1.22 fold enrichment (6-mer frequency, TF over GST control); in [2], 1.29 fold enrichment (6-mer frequency, TF over GST control); in test [3], 1.24 fold enrichment (6-mer frequency, TF over GST control); in test [4], 1.26 fold enrichment (6-mer frequency, TF over GST control); in test [5], 1.24 fold enrichment (6-mer frequency, TF over GST control); in [6], 1.1 fold enrichment (6-mer frequency, TF over GST control). Also, the binding signal is 1.22 fold enrichment (6-mer frequency, TF over GST control) in test [7]; 1.19 fold enrichment (6-mer frequency, TF over GST control) in test [8]; 1.24 fold enrichment (6-mer frequency, TF over GST control) in test [9].
For the sequence AAAAAT, the binding signal in test [1] is 1.28 fold enrichment (6-mer frequency, TF over GST control); in [2], 1.24 fold enrichment (6-mer frequency, TF over GST control); in [3] it was 1.31 fold enrichment (6-mer frequency, TF over GST control); in test [4], 1.26 fold enrichment (6-mer frequency, TF over GST control); in [5] it was 1.31 fold enrichment (6-mer frequency, TF over GST control); in [6], 1.37 fold enrichment (6-mer frequency, TF over GST control). For the same sequence, the binding signal is 1.29 fold enrichment (6-mer frequency, TF over GST control) in test [7]; 1.43 fold enrichment (6-mer frequency, TF over GST control) in test [8]; 1.39 fold enrichment (6-mer frequency, TF over GST control) in [9].

Source of the values: publication PMC7862700, “An all-to-all approach to the identification of sequence-specific readers for epigenetic DNA modifications on cytosine”.
